Measured values: PubChem BioAssay (NCI)
Compounds without any hit were thinned out: in the full panel of roughly 83,000, 20% have a hit.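 Results are percent growth after 48 hours of single-concentration exposure. 100 means growth as in untreated cells, lower positive values show inhibition; negative values down to -100 show cell death.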 Calls of active or inactive are those of the source. How the source made its calls: active means growth percent below 10; inactive means the rest.

Tests used:
Experiment in all cases: NCI-60 one-dose screen, 48 h (100 = growth as untreated, 0 = no growth, -100 = all killed)
EKVX NSCLC = conditions: 10 µM unless noted
SN12C renal = conditions: 10 µM unless noted
UO-31 renal = conditions: 10 µM unless noted
TK-10 renal = conditions: 10 µM unless noted
ACHN renal = conditions: 10 µM unless noted
CAKI-1 renal = conditions: 10 µM unless noted
A498 renal = conditions: 10 µM unless noted
CCRF-CEM leukemia = conditions: 10 µM unless noted
SR leukemia = conditions: 10 µM unless noted
RPMI-8226 leukemia = conditions: 10 µM unless noted
OVCAR-8 ovarian = conditions: 10 µM unless noted
OVCAR-5 ovarian = conditions: 10 µM unless noted
OVCAR-4 ovarian = conditions: 10 µM unless noted
SK-OV-3 ovarian = conditions: 10 µM unless noted
IGROV1 ovarian = conditions: 10 µM unless noted
OVCAR-3 ovarian = conditions: 10 µM unless noted
HS 578T breast = conditions: 10 µM
NCI/ADR-RES ovarian = conditions: 10 µM unless noted
MOLT-4 leukemia = conditions: 10 µM unless noted

Measured: growth

O=C(Cn1ccc2ccccc21)Nc1ccc(-c2nc3ccccc3s2)cc1
inactive: EKVX NSCLC 107% | SN12C renal 101% | UO-31 renal 92.4% | TK-10 renal 104% | ACHN renal 111% | CAKI-1 renal 100% | A498 renal 99.1% | CCRF-CEM leukemia 97% | SR leukemia 95.5% | RPMI-8226 leukemia 100% | OVCAR-8 ovarian 105% | OVCAR-5 ovarian 104% | OVCAR-4 ovarian 103% | SK-OV-3 ovarian 102% | IGROV1 ovarian 73.8% | OVCAR-3 ovarian 102% | HS 578T breast 97.7% | NCI/ADR-RES ovarian 100%

O=C(COc1ccc(/C=C2\Cc3ccc(Cl)cc3C2=O)cc1)Nc1nccs1
inactive: EKVX NSCLC 110% | SN12C renal 95.7% | UO-31 renal 28.7% | TK-10 renal 138% | ACHN renal 92.7% | CAKI-1 renal 90.1% | A498 renal 127% | CCRF-CEM leukemia 59.5% | MOLT-4 leukemia 51.7% | SR leukemia 148% | RPMI-8226 leukemia 91.7% | OVCAR-5 ovarian 100% | OVCAR-4 ovarian 90% | SK-OV-3 ovarian 108% | OVCAR-3 ovarian 103% | NCI/ADR-RES ovarian 86.7%

C[C@@H](N)c1ccc(C(=O)Nc2ccnc3[nH]ccc23)cc1
inactive: EKVX NSCLC 67% | SN12C renal 51.8% | UO-31 renal 13.4% | TK-10 renal 46.2% | ACHN renal 36.7% | CAKI-1 renal 20.6% | A498 renal 56.9% | CCRF-CEM leukemia 25.5% | MOLT-4 leukemia 42.2% | RPMI-8226 leukemia 64.7% | OVCAR-8 ovarian 36.2% | OVCAR-5 ovarian 42.9% | OVCAR-4 ovarian 69.9% | IGROV1 ovarian 27.9% | OVCAR-3 ovarian 57.9% | NCI/ADR-RES ovarian 84%
active: SR leukemia 9.45%

O=C(Nc1ccc(Nc2ncnc3sc4c(c23)CCOC4)cc1)Nc1ccc(Cl)c(C(F)(F)F)c1
inactive: EKVX NSCLC 105% | SN12C renal 105% | UO-31 renal 115% | TK-10 renal 109% | ACHN renal 86.6% | CAKI-1 renal 107% | A498 renal 89.5% | CCRF-CEM leukemia 86.7% | MOLT-4 leukemia 74.4% | SR leukemia 83% | RPMI-8226 leukemia 80.8% | OVCAR-8 ovarian 109% | OVCAR-5 ovarian 89.2% | OVCAR-4 ovarian 131% | IGROV1 ovarian 79.5% | OVCAR-3 ovarian 87.2% | NCI/ADR-RES ovarian 94.7%

CCN1CCN(Cc2ccc(NC(=O)Nc3nc(-c4cc(OC)c(OC)c(OC)c4)cs3)cc2C(F)(F)F)CC1
inactive: EKVX NSCLC 26.8% | SN12C renal 28.9% | UO-31 renal 53.2% | TK-10 renal 62.4% | ACHN renal 20.8% | CAKI-1 renal 55.2% | A498 renal 51.6% | OVCAR-8 ovarian 14.1% | OVCAR-5 ovarian 71.3% | OVCAR-4 ovarian 14.1% | IGROV1 ovarian 49.5% | OVCAR-3 ovarian 22.8% | HS 578T breast 40%
active: CCRF-CEM leukemia 0.288% | MOLT-4 leukemia -18.9% | SR leukemia -32.6% | RPMI-8226 leukemia -26% | NCI/ADR-RES ovarian -6.84%

CN(C)CCn1c(=O)c2c3cc4c(cc3n(CCN(C)C)c2c2ccc(Cl)cc21)OCO4
active: MOLT-4 leukemia 3.05% | SR leukemia -13.5%
inactive: EKVX NSCLC 74% | SN12C renal 31.7% | UO-31 renal 57.8% | TK-10 renal 103% | ACHN renal 26.3% | CAKI-1 renal 42.4% | A498 renal 67.1% | CCRF-CEM leukemia 14.4% | RPMI-8226 leukemia 44.7% | OVCAR-8 ovarian 31.7% | OVCAR-5 ovarian 81.4% | OVCAR-4 ovarian 61.3% | IGROV1 ovarian 38.4% | OVCAR-3 ovarian 83.5% | HS 578T breast 84.7% | NCI/ADR-RES ovarian 31.4%

CCN1CCN(CCCN(C[C@H]2Cc3ccccc3CN2)[C@H]2CCCc3cccnc32)CC1
inactive: EKVX NSCLC 84% | SN12C renal 83.8% | UO-31 renal 53.2% | TK-10 renal 85.6% | ACHN renal 87.6% | CAKI-1 renal 74.4% | A498 renal 86.6% | CCRF-CEM leukemia 79.6% | MOLT-4 leukemia 69.8% | SR leukemia 53.6% | RPMI-8226 leukemia 81.8% | OVCAR-8 ovarian 85.3% | OVCAR-5 ovarian 92.7% | OVCAR-4 ovarian 89.5% | IGROV1 ovarian 94.5% | OVCAR-3 ovarian 84.2% | NCI/ADR-RES ovarian 92.1%

Cc1nc(NC(=O)N2CCC[C@H]2C(N)=O)sc1-c1ccnc(C(C)(C)C(F)(F)F)c1
inactive: EKVX NSCLC 41.1% | SN12C renal 57.7% | UO-31 renal 25.1% | TK-10 renal 13.3% | ACHN renal 36.9% | CAKI-1 renal 17.8% | CCRF-CEM leukemia 35.9% | SR leukemia 26.2% | RPMI-8226 leukemia 48.7% | OVCAR-8 ovarian 48.5% | OVCAR-5 ovarian 36.5% | OVCAR-4 ovarian 72% | OVCAR-3 ovarian 39.1% | NCI/ADR-RES ovarian 60.8%
active: A498 renal 1.67% | MOLT-4 leukemia 8.66% | IGROV1 ovarian -23.5%

COc1cc2c(Oc3ccc(NC(=O)C4(C(=O)Nc5ccc(F)cc5)CC4)cc3F)ccnc2cc1OCCCN1CCOCC1
inactive: EKVX NSCLC 25.9% | SN12C renal 14.5% | RPMI-8226 leukemia 10.3% | OVCAR-8 ovarian 26.8% | OVCAR-5 ovarian 11.7% | OVCAR-4 ovarian 32.1% | OVCAR-3 ovarian 46.5%
active: UO-31 renal -74.4% | TK-10 renal -5.46% | ACHN renal -4.14% | CAKI-1 renal -69% | A498 renal -92.4% | CCRF-CEM leukemia -3.58% | MOLT-4 leukemia -9.06% | SR leukemia -16.7% | IGROV1 ovarian -34.7% | NCI/ADR-RES ovarian 9.62%

NC(=O)c1c(OCc2c(F)cc(Br)cc2F)nsc1NC(=O)NCCCCN1CCCC1
inactive: OVCAR-8 ovarian 19.4% | NCI/ADR-RES ovarian 20.2%
active: EKVX NSCLC 4.31% | SN12C renal 0.752% | UO-31 renal -76.8% | TK-10 renal -1.76% | ACHN renal -29.7% | CAKI-1 renal -26.2% | A498 renal -13.8% | CCRF-CEM leukemia 2.77% | MOLT-4 leukemia -16.4% | SR leukemia -34.4% | RPMI-8226 leukemia -26.3% | OVCAR-5 ovarian -14.8% | OVCAR-4 ovarian -41.6% | IGROV1 ovarian -32.4% | OVCAR-3 ovarian -34.1%

CNC(=O)c1cnc(C)nc1-c1cc(C(C)(C)C)c(O)c(C(C)(C)C)c1
inactive: EKVX NSCLC 92.6% | SN12C renal 100% | UO-31 renal 94.6% | TK-10 renal 101% | ACHN renal 101% | CAKI-1 renal 96.8% | A498 renal 112% | CCRF-CEM leukemia 106% | MOLT-4 leukemia 95.7% | SR leukemia 85% | RPMI-8226 leukemia 77.8% | OVCAR-8 ovarian 105% | OVCAR-5 ovarian 102% | OVCAR-4 ovarian 89.7% | IGROV1 ovarian 103% | OVCAR-3 ovarian 116% | HS 578T breast 106% | NCI/ADR-RES ovarian 110%

CCOC(=O)c1sc(NC(=O)COc2ccc(/C=C3\Cc4ccc(Cl)cc4C3=O)cc2)nc1C
active: UO-31 renal -77.3%
inactive: EKVX NSCLC 111% | SN12C renal 102% | TK-10 renal 149% | ACHN renal 102% | CAKI-1 renal 96.1% | A498 renal 143% | CCRF-CEM leukemia 101% | MOLT-4 leukemia 60.6% | SR leukemia 103% | RPMI-8226 leukemia 96.1% | OVCAR-5 ovarian 111% | OVCAR-4 ovarian 112% | SK-OV-3 ovarian 110% | OVCAR-3 ovarian 113% | HS 578T breast 116% | NCI/ADR-RES ovarian 93.9%

Cn1nccc1Nc1nccc(-c2ccn([C@H](CO)c3ccc(Cl)c(F)c3)c(=O)c2)n1
inactive: EKVX NSCLC 93% | SN12C renal 107% | UO-31 renal 68% | TK-10 renal 67.4% | ACHN renal 90.8% | CAKI-1 renal 79.9% | A498 renal 70.5% | CCRF-CEM leukemia 99.8% | SR leukemia 112% | RPMI-8226 leukemia 113% | OVCAR-8 ovarian 104% | OVCAR-5 ovarian 46.9% | OVCAR-4 ovarian 98.8% | SK-OV-3 ovarian 119% | IGROV1 ovarian 82% | OVCAR-3 ovarian 115% | NCI/ADR-RES ovarian 89.7%

CN1CCC(CNc2ccc3ncc(-c4cccc(OC(F)(F)F)c4)n3n2)CC1
active: EKVX NSCLC 4.31% | SN12C renal -81.2% | UO-31 renal -95.1% | TK-10 renal -4.7% | ACHN renal -54.7% | CAKI-1 renal -62.8% | A498 renal -79.8% | CCRF-CEM leukemia -5.49% | MOLT-4 leukemia -5.02% | SR leukemia -19.4% | RPMI-8226 leukemia -45.3% | OVCAR-8 ovarian 0.791% | OVCAR-5 ovarian -32.8% | OVCAR-4 ovarian -1.72% | IGROV1 ovarian -60.4% | OVCAR-3 ovarian -26.6% | NCI/ADR-RES ovarian -4.75%

CNC(=O)c1ccc(Nc2ncc(C(F)(F)F)c(NCc3nccnc3N(C)S(C)(=O)=O)n2)cc1
inactive: NCI/ADR-RES ovarian 29.8%
active: EKVX NSCLC -4.53% | SN12C renal 5.6% | UO-31 renal -6.92% | TK-10 renal -21.5% | ACHN renal 3.54% | CAKI-1 renal 0.765% | A498 renal -42.2% | CCRF-CEM leukemia 4.49% | SR leukemia -21.3% | RPMI-8226 leukemia -26.7% | OVCAR-8 ovarian -0.118% | OVCAR-5 ovarian 0.954% | OVCAR-4 ovarian 1.68% | SK-OV-3 ovarian -21.1% | IGROV1 ovarian 3.11% | OVCAR-3 ovarian 9.41%

Nc1nc(Nc2ccccc2)c(C=Nc2ccccc2)c(=O)[nH]1
inactive: EKVX NSCLC 89.1% | SN12C renal 91% | UO-31 renal 61% | TK-10 renal 116% | ACHN renal 83.4% | CAKI-1 renal 68% | A498 renal 86.3% | CCRF-CEM leukemia 92.1% | MOLT-4 leukemia 81.2% | RPMI-8226 leukemia 94.8% | OVCAR-8 ovarian 85.2% | OVCAR-5 ovarian 90.7% | OVCAR-4 ovarian 94.8% | SK-OV-3 ovarian 86.3% | IGROV1 ovarian 48.5% | OVCAR-3 ovarian 110% | NCI/ADR-RES ovarian 91.9%

Nc1ccc(S(=O)(=O)O)c2cc(S(=O)(=O)O)cc(O)c12
inactive: EKVX NSCLC 101% | SN12C renal 102% | UO-31 renal 107% | TK-10 renal 105% | ACHN renal 104% | CAKI-1 renal 100% | A498 renal 107% | CCRF-CEM leukemia 102% | SR leukemia 105% | RPMI-8226 leukemia 102% | OVCAR-8 ovarian 105% | OVCAR-5 ovarian 102% | OVCAR-4 ovarian 109% | SK-OV-3 ovarian 101% | IGROV1 ovarian 107% | OVCAR-3 ovarian 113% | HS 578T breast 103% | NCI/ADR-RES ovarian 105%

O=C(Cc1ccc(/C=C/C(=O)c2ncc[nH]2)cc1)Nc1ccc(Br)cc1
active: SN12C renal 9.91% | UO-31 renal -40% | ACHN renal 2.05% | CCRF-CEM leukemia 6.63% | SR leukemia 5.06% | RPMI-8226 leukemia -13.3% | OVCAR-8 ovarian 6.77% | IGROV1 ovarian 8.48% | OVCAR-3 ovarian 9.63%
inactive: EKVX NSCLC 38.6% | TK-10 renal 75.5% | CAKI-1 renal 32.5% | A498 renal 73.5% | OVCAR-5 ovarian 18.7% | OVCAR-4 ovarian 46.4% | SK-OV-3 ovarian 70.2% | NCI/ADR-RES ovarian 13.4%
